Measured values: PubChem BioAssay (Tox21)
Inconclusive results are not listed. Calls of active or inactive are those of the source. Unless noted, calls come from the whole dose curve; as a rule, active = well fitted curve in the direction sought with a large enough effect in the repeat runs; inconclusive = weak or mixed curves; inactive = no such curve, though single readings can be large; an effect the other way counts as inactive or inconclusive.

Assays:
[1] = target: Progesterone receptor (Homo sapiens) (UniProt P06401); assay: qHTS assay to identify small molecule agonists of the progesterone receptor (PR) signaling pathway (AID 1346784; calls by dose curve; note: nearly all actives have a fitted effect of over 30% in size)
Sequence of Progesterone receptor (Homo sapiens) (P06401 whole entry, looked up): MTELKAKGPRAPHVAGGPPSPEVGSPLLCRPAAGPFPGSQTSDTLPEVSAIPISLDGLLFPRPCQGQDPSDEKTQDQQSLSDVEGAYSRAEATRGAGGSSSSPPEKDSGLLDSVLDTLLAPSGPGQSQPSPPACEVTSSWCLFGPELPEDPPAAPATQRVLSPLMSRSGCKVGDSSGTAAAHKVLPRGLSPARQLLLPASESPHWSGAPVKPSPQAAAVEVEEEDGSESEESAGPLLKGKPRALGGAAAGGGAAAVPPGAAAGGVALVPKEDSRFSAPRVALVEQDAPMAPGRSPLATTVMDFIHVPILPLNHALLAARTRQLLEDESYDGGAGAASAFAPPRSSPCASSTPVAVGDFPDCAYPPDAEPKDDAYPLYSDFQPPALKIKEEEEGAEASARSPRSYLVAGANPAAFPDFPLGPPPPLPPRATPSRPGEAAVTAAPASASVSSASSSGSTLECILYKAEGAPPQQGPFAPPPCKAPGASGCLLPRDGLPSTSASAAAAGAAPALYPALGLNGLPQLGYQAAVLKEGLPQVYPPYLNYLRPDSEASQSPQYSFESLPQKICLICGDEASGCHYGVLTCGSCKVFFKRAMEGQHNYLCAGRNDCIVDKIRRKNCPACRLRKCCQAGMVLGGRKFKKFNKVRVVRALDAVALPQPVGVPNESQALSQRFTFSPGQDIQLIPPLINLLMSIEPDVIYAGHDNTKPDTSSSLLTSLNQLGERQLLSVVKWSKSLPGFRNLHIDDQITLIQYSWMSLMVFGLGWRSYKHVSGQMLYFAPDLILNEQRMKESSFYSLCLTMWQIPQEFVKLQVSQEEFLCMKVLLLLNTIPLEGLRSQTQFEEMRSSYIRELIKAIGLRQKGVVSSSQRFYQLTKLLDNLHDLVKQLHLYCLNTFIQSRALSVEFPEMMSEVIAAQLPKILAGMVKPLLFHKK
Method in brief: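 HEK 293T PR-UAS-bla reporter cells, 2% charcoal-stripped FBS; 6 hr settle at 37C/5% CO2, compound (DMSO) 16 hr, LiveBLAzer B/G FRET substrate 2 hr RT, fluorescence intensity read.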

[2] = qHTS assay to identify small molecule antagonists of the TGF-beta/Smad signaling pathway - cell viability counter screen (AID 1346824); note: nearly all actives have a fitted effect of over 50% in size
Method in brief: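 Cytotoxicity counter-screen run in the same wells as the beta-lactamase Smad reporter read: CellTiter-Glo luminescence after 30 min at room temperature. HEK 293T SBE-bla cells had 5 hr compound exposure at 37 C with TGF-beta1 (0.25 ng/mL stock).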

[3] = qHTS assay to identify small molecule agonists of the TGF-beta/Smad signaling pathway (AID 1346859; active = well fitted activation curve with a large enough effect in the signal ratio in the repeat runs, not every such curve was filed as active; the % refers to the signal ratio; note: series mostly up to about 77 µM)
Method in brief: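 Read-out: fluorescence at 460 and 530 nm (405 nm excitation) after a 2 hr room-temperature incubation with beta-lactamase FRET substrate. SBE-bla HEK 293T cells had been treated with test compounds for 5 hr at 37 C.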

[4] = target: Thyrotropin-releasing hormone receptor (Homo sapiens) (UniProt P34981); assay: qHTS assay to identify small molecule antagonists of the thyrotropin-releasing hormone receptor (TRHR) signaling pathway (AID 1346877; active = well fitted inhibition curve with a large enough effect in the repeat runs, not every such curve was filed as active; note: series mostly up to about 51 µM)
Sequence of Thyrotropin-releasing hormone receptor (Homo sapiens) (P34981 whole entry, looked up): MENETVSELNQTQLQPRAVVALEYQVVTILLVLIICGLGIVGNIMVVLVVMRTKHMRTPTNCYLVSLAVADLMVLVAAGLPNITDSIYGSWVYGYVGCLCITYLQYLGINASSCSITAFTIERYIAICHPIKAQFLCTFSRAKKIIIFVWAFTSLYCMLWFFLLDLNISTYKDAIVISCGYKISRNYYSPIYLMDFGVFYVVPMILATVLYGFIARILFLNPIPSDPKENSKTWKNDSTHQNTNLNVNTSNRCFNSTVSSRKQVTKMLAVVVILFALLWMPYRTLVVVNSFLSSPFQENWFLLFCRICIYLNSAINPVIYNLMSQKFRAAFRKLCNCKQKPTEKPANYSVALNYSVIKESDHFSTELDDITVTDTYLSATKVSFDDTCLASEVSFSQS
Method in brief: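 TRHR-expressing HEK293 cells loaded with calcium dye for 2 h at 37 C; compounds pre-incubated 5 min at room temperature before TRH challenge at 1 nM final. Intracellular calcium fluorescence read kinetically for 3 min; 15 concentrations in triplicate.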

[5] = target: Thyrotropin-releasing hormone receptor (Homo sapiens) (UniProt P34981); assay: qHTS assay to identify small molecule agonists of the thyrotropin-releasing hormone receptor (TRHR) signaling pathway (AID 1346891; calls by dose curve; note: series mostly up to about 58 µM)
Method in brief: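 HEK293/TRHR cells, 1500 per well, 18 h 37 °C; Ca dye 2 h 37 °C; pin-tool compound addition (agonist mode); kinetic fluorescence 3 min, 1 s reads; 15 concentrations, triplicate.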

[6] = Human pregnane X receptor (PXR) small molecule agonists, qHTS cell viability counter screen (AID 1346977); note: nearly all actives have a fitted effect of over 50% in size; note: potency is the fitted concentration of half-maximal effect
Method in brief: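 Fluorescence read-out (CellTiter-Fluor) of viability in PXR-Luc HepG2 cells, multiplexed with the luciferase agonist read. Compounds in DMSO added after 5hr plating; 24hr total exposure at 37C, 5% CO2.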

[7] = Caspase-3/7 induction in HepG2 cells by small molecules, qHTS assay (AID 1346978); note: nearly all actives have a fitted effect of over 15% in size; note: potency is the fitted concentration of half-maximal effect
Method in brief: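 Caspase-3/7 induction was measured by Caspase-Glo 3/7 luminescence (30 min, room temperature) after a 17 hr compound exposure of wild-type HepG2 cells seeded at 2,000 per well and pre-incubated 5 hr.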

[8] = Caspase-3/7 induction in CHO-K1 cells by small molecules, qHTS assay (AID 1346980); note: nearly all actives have a fitted effect of over 15% in size
Method in brief: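 Luminescent Caspase-Glo 3/7 read (30min, room temperature) quantified apoptosis induction. Cells were wild-type CHO-K1, treated with compound for 17hr at 37 C and 5% CO2.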

[9] = Caspase-3/7 induction in HepG2 cells by small molecules, qHTS cell viability counter screen (AID 1346981); note: series mostly up to about 92 µM; nearly all actives have a fitted effect of over 30% in size
Method in brief: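 Wild-type HepG2 cells, 2,000/well, settled 5 hr at 37 C, 5% CO2 before compound addition. Viability read by CellTiter-Fluor fluorescence, reagent added after 16 hr compound exposure, then 1 hr at 37C, in the same wells as the caspase read.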

[10] = target: Nuclear receptor subfamily 1 group I member 2 (Homo sapiens) (UniProt O75469); assay: Human pregnane X receptor (PXR) small molecule agonists, qHTS assay (AID 1346982); note: nearly all actives have a fitted effect of over 35% in size; note: potency is the fitted concentration of half-maximal effect
Sequence of Nuclear receptor subfamily 1 group I member 2 (Homo sapiens) (O75469 whole entry, looked up): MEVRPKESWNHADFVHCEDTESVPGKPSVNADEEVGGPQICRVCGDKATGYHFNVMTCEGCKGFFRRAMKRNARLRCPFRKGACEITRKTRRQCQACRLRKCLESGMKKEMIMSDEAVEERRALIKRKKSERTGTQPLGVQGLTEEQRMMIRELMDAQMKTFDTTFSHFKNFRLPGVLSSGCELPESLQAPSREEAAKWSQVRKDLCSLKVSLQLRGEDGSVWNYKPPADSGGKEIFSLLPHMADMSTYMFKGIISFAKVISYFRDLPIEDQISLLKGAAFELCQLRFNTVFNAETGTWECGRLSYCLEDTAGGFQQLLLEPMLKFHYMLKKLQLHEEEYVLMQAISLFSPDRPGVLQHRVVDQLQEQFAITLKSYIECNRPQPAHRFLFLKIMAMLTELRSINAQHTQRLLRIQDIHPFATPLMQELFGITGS
Method in brief: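 PXR-Luc HepG2 reporter cells (CYP3A4-driven luciferase) in 5% charcoal-stripped FBS medium, plated 5 h before compound addition, then treated 24 h at 37C. Luciferase read by ONE-Glo luminescence after 30 min at room temperature.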

[11] = target: Cytochrome P450 2D6 (Homo sapiens) (UniProt P10635); assay: Cytochrome P450 Family 2 Subfamily D Member 6 (CYP2D6) small molecule antagonists: luciferase reporter qHTS assay (AID 1671196); note: nearly all actives have a fitted effect of over 50% in size; note: potency is the fitted concentration of half-maximal effect; for activity change, negative = inhibition: series mostly up to about 120 µM
Sequence of Cytochrome P450 2D6 (Homo sapiens) (P10635 whole entry, looked up): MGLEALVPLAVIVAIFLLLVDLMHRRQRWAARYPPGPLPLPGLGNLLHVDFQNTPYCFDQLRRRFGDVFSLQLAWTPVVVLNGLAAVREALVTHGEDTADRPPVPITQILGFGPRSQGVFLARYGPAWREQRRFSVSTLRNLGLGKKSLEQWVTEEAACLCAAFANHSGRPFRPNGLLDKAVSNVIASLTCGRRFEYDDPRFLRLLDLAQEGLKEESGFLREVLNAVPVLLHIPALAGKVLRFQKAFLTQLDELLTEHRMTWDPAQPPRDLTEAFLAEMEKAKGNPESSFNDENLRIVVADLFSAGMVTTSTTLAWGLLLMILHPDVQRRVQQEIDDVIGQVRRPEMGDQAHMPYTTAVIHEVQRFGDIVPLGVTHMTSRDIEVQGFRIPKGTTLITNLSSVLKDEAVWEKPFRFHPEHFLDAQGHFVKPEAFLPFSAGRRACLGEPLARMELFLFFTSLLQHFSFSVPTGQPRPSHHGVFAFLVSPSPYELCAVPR
Method in brief: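 Cell-free P450-Glo system: CYP2D6 with proluciferin substrate was pre-incubated with compound for 10 min, then reacted with NADPH regeneration for 1 h at room temperature. Luciferin product was detected after 20 min, and data were reported as relative luminescence units.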

[12] = qHTS assay to identify small molecule antagonists of the progesterone receptor (PR) signaling pathway - cell viability counter screen (AID 1346798); note: series mostly up to about 92 µM; nearly all actives have a fitted effect of over 50% in size
Method in brief: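 Luminescence readout (CellTiter-Glo, 30 min, RT) of viability in PR-UAS-bla HEK293T cells exposed to compound and R5020 agonist for 16 hr at 37C, 5% CO2; run in the same wells as the beta-lactamase reporter read.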

[13] = qHTS assay to identify small molecule agonists of the progesterone receptor (PR) signaling pathway - cell viability counter screen (AID 1346799; calls by dose curve; note: nearly all actives have a fitted effect of over 45% in size)
Method in brief: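 HEK293T PR-UAS-bla, 3,000 cells/well, 2% charcoal-stripped FBS; 6 h settle, compound 16 h at 37C/5% CO2; LiveBLAzer 2 h RT, then CellTiter-Glo 30 min RT, luminescence read.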

[14] = qHTS assay to identify small molecule agonists of the TGF-beta/Smad signaling pathway - cell viability counter screen (AID 1346829); note: top concentration of the series differs between compounds; nearly all actives have a fitted effect of over 45% in size
Method in brief: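 In parallel with the Smad reporter read, viability of HEK 293T cells stably carrying SBE-bla is quantified by ATP luminescence following 5 hr compound treatment.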

[15] = Caspase-3/7 induction in CHO-K1 cells by small molecules, qHTS cell viability counter screen (AID 1346979); note: nearly all actives have a fitted effect of over 35% in size
Method in brief: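 CHO-K1 wt, 1,500 cells/well; 5hr pre-incubation 37C/5% CO2; compound pin transfer (DMSO); 16hr exposure; CellTiter-Fluor added, 1hr, fluorescence read.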

[16] = target: Progesterone receptor (Homo sapiens) (UniProt P06401); assay: qHTS assay to identify small molecule antagonists of the progesterone receptor (PR) signaling pathway (AID 1346795; active = well fitted inhibition curve with a large enough effect in the signal ratio in the repeat runs, not every such curve was filed as active; the % refers to the signal ratio)
Method in brief: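 Beta-lactamase reporter, HEK293T PR-UAS-bla line; 2% charcoal-stripped FBS; 6 hr pre-incubation, 37C/5% CO2. Compound + R5020 1 nM final, 16 hr. LiveBLAzer B/G FRET substrate, 2 hr RT; fluorescence intensity read.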

[17] = target: Nuclear receptor subfamily 1 group I member 2 (Rattus norvegicus) (UniProt Q9R1A7); assay: Rat pregnane X receptor (rPXR) activation by small molecules, qHTS assay (AID 1346983); details: rPXR luciferase reporter cells, One-Glo luminescence, 24 h; max activation: active compounds read high; note: nearly all actives have a fitted effect of over 20% in size
Sequence of Nuclear receptor subfamily 1 group I member 2 (Rattus norvegicus) (Q9R1A7 whole entry, looked up): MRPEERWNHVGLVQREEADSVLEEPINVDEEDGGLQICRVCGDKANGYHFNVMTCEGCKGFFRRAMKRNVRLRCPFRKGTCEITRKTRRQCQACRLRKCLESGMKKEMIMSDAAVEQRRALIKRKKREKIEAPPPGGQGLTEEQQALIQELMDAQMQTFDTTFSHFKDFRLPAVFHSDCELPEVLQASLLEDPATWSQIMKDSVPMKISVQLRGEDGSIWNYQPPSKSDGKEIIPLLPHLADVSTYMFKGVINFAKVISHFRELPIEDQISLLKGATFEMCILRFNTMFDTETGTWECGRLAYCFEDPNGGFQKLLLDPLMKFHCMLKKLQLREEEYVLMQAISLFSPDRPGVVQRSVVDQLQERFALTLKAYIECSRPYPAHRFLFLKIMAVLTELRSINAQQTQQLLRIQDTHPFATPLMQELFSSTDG
Method in brief: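 Luminescent readout (One-Glo luciferase, 30 min room temperature) followed 24 hr compound treatment at 37 C of rPXR cells plated 2,000 per well and preincubated 5hr; qHTS format with compounds delivered in DMSO.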

[18] = target: Nuclear receptor subfamily 1 group I member 2 (Homo sapiens) (UniProt O75469); assay: CYP3A4 induction through human pregnane X receptor (PXR) by small molecules, qHTS assay (AID 1346984); note: nearly all actives have a fitted effect of over 40% in size
Method in brief: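 DPX-2 HepG2 cells carrying a PXR response element and CYP3A4-promoter luciferase construct, treated with compounds 24 hr at 37C. Then P450-Glo CYP3A4 Luciferin-IPA substrate (3uM final) for 3 hr at 37C, One-Glo added, luminescence read.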

[19] = target: Nuclear receptor subfamily 1 group I member 2 (Homo sapiens) (UniProt O75469); assay: Human pregnane X receptor (PXR) activation by small molecules, qHTS assay (AID 1346985); note: nearly all actives have a fitted effect of over 40% in size
Method in brief: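 DPX-2 cells (HepG2 co-transfected with a PXR response element and a CYP3A4-promoter luciferase construct) were seeded at 2,000 per well, rested 5 hr at 37C, then exposed to DMSO-dissolved compounds for 24 hr. Activation was read as luciferase luminescence.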
% is set by controls: 0 for no effect and ±100 for the full control effect.

CC[C@H]1CC[C@H](NCc2cc3c(cc2OC)[C@H]2C[C@H]2C(=O)N3C)[C@H](c2ccccc2)N1
active: Potency [6] 30.6 µM | Potency [10] 17.2 µM | Potency [11] 7.1 µM
inactive: Potency [1] | outcome [2] | outcome [3] | outcome [4] | Potency [5] | Potency [7] | outcome [8] | Potency [9]

CCOC(=O)COc1ccc2c(c1)CC(NCC(O)c1cccc(Cl)c1)CC2 (stereo unspecified)
active: Potency [7] 48.9 µM | Potency [11] 0.452 µM
inactive: Potency [1] | Potency [12] | Potency [13] | outcome [2] | outcome [3] | outcome [4] | outcome [8] | Potency [10]

CC(C)(CO)[C@@H](O)C(=O)NCCC(=O)O
inactive: Potency [1] | outcome [2] | outcome [14] | outcome [3] | outcome [4] | Potency [5] | Potency [7] | Potency [15] | outcome [8] | Potency [9] | Potency [10] | Potency [11]

COc1ccc(Nc2ccc(OC)cc2)cc1
inactive: Potency [1] | Potency [13] | outcome [2] | outcome [3] | outcome [4] | Potency [5] | Potency [6] | Potency [7] | Potency [15] | outcome [8] | Potency [9]
active: Potency [10] 24.8 µM | Potency [11] 36.2 µM

Oc1ccccc1F
inactive: Potency [1] | Potency [12] | Potency [13] | outcome [2] | outcome [14] | outcome [3] | outcome [4] | Potency [5] | Potency [7] | Potency [15] | outcome [8] | Potency [9] | Potency [10] | Potency [11]

Cc1ccc(C=O)s1
inactive: Potency [1] | Potency [16] | Potency [12] | outcome [2] | outcome [14] | outcome [3] | outcome [4] | Potency [5] | Potency [6] | Potency [7] | outcome [8] | Potency [9] | Potency [10] | Potency [11]

CC1=CC(=O)CC(C)(C)C1=O
active: Potency [10] 62.4 µM
inactive: Potency [1] | Potency [12] | Potency [13] | outcome [2] | outcome [14] | outcome [3] | outcome [4] | Potency [5] | Potency [6] | Potency [7] | outcome [8] | Potency [9] | Potency [11]

C[C@@H]1CN(c2c(F)c(F)c3c(=O)c(C(=O)O)cn(C4CC4)c3c2F)C[C@H](C)N1
inactive: activation [1] 4.11% [at 19 µM] | activity change, negative = inhibition [16] 6.07% [at 18.9 µM] | Potency [12] | viability change, negative = cytotoxic [2] 0.903% [at 15.8 µM] | activity change, negative = cytotoxicity [14] -0.146% [at 15.8 µM] | activation [3] -1.32% [at 15.8 µM] | activity, negative = inhibition [4] -3.72% [at 10.5 µM] | activation [5] 0.0488% [at 11.8 µM] | activity change, negative = cytotoxicity [6] 6.01% [at 19 µM] | caspase activation [7] -1.23% [at 19 µM] | activity change, negative = cytotoxicity [15] 0.544% [at 19 µM] | caspase-3/7 activation [8] 0.203% [at 19 µM] | activity change, negative = cytotoxicity [9] 0.129% [at 19 µM] | activation [10] -4.26% [at 19 µM] | max activation [17] -2.98% | Potency [18] | Potency [19] | activity change, negative = inhibition [11] -28.8% [at 23.6 µM]
